# For some of these results: Measured potencies and affinities stand elsewhere.
# Experiments:
# Design in all cases: scale not given: direction of the effect not stated beside the values
# [1] = target: Protein translocase subunit SecA (Escherichia coli (strain K12)) (UniProt P10408); test: Assay to Identify E. coli SecA ATPase Inhibitors; format: functional; details: 30 µM
# [2] = target: T1, Ubiquitin-activating enzyme e1, putative (Leishmania donovani (strain BPK282A1)) (UniProt E9BSI1); test: Leishmania donovani Ubiquitin Activating Enzyme (LdE1); format: functional; details: 30 µM
# T1 sequence (whole entry): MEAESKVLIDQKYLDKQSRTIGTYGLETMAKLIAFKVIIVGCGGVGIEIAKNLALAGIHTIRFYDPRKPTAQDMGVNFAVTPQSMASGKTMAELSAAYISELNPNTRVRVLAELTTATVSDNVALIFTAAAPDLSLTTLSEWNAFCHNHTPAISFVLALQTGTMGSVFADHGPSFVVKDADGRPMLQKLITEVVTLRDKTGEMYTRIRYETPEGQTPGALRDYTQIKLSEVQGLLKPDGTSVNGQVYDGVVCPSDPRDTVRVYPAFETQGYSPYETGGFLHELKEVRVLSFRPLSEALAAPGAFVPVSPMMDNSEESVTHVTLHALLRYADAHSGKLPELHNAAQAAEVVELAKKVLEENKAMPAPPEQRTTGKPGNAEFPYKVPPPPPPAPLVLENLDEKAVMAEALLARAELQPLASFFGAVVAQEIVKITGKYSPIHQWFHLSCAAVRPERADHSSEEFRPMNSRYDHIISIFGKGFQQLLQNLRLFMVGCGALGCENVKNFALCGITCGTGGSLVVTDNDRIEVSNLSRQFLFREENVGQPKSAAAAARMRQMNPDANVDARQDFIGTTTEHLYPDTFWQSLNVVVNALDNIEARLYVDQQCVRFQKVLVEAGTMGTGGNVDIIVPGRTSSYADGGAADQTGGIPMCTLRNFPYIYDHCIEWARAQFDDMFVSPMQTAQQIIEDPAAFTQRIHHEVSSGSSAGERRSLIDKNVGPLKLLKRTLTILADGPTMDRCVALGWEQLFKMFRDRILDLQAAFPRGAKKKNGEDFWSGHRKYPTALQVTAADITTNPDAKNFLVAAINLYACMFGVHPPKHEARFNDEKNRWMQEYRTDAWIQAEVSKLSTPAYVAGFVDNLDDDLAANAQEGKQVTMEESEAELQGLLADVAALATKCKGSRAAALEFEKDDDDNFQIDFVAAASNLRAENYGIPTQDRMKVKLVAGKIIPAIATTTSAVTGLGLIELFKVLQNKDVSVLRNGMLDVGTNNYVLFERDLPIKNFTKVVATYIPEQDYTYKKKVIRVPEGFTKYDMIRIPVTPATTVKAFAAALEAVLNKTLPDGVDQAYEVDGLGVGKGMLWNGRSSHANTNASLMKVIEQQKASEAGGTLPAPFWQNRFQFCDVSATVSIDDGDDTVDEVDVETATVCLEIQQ
# [3] = target: AMP-activated protein kinase, AMPK (Homo sapiens) (UniProt P54646+O43741+P54619+Q9UGJ0+Q9Y478+Q13131+Q9UGI9); test: AMP-dependent Kinase enzyme assay. An in vitro enzyme assay that detects ADP turnover that is directly proportional to AMPK activity. This uses naive AMPK that is activated during the assay with MK-8722; format: functional; details: 30 µM
# [4] = target: Sialic acid-binding Ig-like lectin 9 (Homo sapiens) (UniProt Q9Y336); test: Hs-Siglec9 ALPHAscreen SOP 20170721; details: 10 µM
# Trypanosoma cruzi = test: Trypanosoma cruzi phosphomannomutase and mannose-1-phosphate guanylyltransferase assay; format: functional; details: 10 µM
# [5] = target: T2, Arginase-2, mitochondrial (Homo sapiens) (UniProt P78540); test: in vitro enzyme assay to detect the production of urea directly proportional to the activity of Arginase II; format: functional; details: 33.3 µM; note: in the data most compounds retested in dose-response had high values
# T2 sequence (whole entry): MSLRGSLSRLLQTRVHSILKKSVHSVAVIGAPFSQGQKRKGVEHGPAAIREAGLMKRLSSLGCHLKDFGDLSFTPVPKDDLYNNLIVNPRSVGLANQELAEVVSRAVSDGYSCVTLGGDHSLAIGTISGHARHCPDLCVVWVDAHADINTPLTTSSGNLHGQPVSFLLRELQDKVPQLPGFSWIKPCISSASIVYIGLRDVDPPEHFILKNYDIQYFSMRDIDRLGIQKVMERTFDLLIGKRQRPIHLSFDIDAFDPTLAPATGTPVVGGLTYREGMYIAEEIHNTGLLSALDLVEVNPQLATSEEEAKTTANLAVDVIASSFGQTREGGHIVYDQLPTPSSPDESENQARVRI
# [6] = target: T3, Proteasome subunit beta (Trypanosoma cruzi) (UniProt O96673); test: Trypanosoma cruzi proteasome chymotrypsin-like activity (TcProtChymo) assay.; note: in the data most compounds retested in dose-response had high values; format: functional; details: 9.37 µM
# T3 sequence (whole entry): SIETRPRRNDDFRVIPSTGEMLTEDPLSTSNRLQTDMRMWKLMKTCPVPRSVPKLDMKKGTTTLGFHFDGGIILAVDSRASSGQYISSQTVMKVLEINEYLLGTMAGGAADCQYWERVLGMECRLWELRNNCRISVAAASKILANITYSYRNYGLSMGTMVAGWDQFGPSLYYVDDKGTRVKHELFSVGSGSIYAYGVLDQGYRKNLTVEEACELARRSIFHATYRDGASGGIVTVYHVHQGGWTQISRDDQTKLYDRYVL
# Homo sapiens = species on record: Homo sapiens; test: To identify inhibition of the IFN signalling (Jak-Stat) pathway via expression of an eGFP reporter gene under the control of an IFN-stimulated response element (ISRE) containing MxA promoter.; format: functional; details: 30 µM
# [7] = target: T4, Tyrosyl-tRNA synthetase, putative (Trypanosoma cruzi (strain CL Brener)) (UniProt Q4DSP6); test: Trypanosoma cruzi tyrosyl tRNA synthetase (TcYRS) _High Tyrosine SOP; format: functional; details: 30 µM; note: in the data most compounds retested in dose-response had high values
# T4 sequence (whole entry): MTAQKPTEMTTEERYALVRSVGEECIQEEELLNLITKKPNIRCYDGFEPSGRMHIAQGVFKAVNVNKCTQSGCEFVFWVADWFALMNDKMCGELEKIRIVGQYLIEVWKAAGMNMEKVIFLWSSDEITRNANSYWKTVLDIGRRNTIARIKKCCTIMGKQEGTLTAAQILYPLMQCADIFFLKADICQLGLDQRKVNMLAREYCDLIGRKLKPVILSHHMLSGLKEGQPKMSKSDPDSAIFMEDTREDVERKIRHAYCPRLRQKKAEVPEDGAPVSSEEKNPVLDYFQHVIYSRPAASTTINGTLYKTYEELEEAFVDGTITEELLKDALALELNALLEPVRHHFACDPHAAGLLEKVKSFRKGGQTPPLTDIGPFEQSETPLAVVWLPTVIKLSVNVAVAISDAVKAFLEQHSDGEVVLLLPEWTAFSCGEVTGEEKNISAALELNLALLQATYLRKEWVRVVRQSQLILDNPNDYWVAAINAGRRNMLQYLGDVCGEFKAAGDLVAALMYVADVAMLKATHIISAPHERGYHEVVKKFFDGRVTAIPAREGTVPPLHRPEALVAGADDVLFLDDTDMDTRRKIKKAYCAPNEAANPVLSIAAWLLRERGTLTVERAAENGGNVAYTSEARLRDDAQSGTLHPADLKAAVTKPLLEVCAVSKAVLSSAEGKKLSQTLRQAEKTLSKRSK
# [8] = target: T4, Tyrosyl-tRNA synthetase, putative (Trypanosoma cruzi (strain CL Brener)); test: Trypanosoma cruzi tyrosyl tRNA synthetase (TcYRS) SOP; format: functional; details: 30 µM
# [9] = target: Chromo domain-containing protein 1 (Saccharomyces cerevisiae (strain ATCC 204508 / S288c) (Baker's yeast)) (UniProt P32657); test: ScCHD-1 Enzyme Inhibition Assay; format: functional; details: 30 µM; note: in the data most compounds retested in dose-response had high values
# Sequence of Chromo domain-containing protein 1 (Saccharomyces cerevisiae (strain ATCC 204508 / S288c) (Baker's yeast)) (P32657 whole entry, the tested form may be a part): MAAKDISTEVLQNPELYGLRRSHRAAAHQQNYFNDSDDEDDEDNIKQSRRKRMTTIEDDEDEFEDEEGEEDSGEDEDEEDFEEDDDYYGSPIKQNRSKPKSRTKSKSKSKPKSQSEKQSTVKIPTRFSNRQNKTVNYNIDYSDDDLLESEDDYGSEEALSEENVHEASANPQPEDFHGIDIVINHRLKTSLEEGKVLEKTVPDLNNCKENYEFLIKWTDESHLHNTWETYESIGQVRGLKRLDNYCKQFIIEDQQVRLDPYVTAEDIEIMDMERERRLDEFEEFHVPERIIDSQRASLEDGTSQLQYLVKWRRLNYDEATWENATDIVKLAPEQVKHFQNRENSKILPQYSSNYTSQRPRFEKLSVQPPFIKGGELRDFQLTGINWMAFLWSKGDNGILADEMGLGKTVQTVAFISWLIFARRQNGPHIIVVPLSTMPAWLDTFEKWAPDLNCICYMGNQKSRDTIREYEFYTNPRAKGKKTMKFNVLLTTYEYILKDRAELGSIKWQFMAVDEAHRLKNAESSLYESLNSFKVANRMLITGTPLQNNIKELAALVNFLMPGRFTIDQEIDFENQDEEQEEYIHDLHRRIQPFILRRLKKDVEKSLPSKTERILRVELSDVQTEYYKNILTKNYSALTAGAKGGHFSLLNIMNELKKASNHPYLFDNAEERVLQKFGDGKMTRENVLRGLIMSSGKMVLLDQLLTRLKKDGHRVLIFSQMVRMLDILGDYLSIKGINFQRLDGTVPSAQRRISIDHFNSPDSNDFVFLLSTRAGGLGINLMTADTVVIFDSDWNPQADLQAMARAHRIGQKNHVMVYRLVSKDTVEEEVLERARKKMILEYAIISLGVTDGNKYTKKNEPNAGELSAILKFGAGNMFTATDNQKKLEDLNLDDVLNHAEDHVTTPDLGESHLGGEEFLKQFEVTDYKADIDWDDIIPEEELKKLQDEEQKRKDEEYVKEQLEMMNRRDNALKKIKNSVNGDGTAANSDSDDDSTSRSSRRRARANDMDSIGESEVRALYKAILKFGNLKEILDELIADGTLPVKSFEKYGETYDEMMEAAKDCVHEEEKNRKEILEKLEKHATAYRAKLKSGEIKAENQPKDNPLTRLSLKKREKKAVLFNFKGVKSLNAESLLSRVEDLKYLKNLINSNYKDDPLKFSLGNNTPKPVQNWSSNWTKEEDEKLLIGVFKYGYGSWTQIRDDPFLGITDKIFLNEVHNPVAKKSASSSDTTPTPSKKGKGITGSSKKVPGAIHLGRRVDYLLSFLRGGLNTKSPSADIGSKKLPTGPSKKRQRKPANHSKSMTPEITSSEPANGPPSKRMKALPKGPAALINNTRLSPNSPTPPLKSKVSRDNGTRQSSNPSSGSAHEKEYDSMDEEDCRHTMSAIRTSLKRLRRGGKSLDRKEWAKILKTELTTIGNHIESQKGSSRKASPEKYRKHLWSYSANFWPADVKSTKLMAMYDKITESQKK
# Sequence of Sialic acid-binding Ig-like lectin 9 (Homo sapiens) (Q9Y336 whole entry): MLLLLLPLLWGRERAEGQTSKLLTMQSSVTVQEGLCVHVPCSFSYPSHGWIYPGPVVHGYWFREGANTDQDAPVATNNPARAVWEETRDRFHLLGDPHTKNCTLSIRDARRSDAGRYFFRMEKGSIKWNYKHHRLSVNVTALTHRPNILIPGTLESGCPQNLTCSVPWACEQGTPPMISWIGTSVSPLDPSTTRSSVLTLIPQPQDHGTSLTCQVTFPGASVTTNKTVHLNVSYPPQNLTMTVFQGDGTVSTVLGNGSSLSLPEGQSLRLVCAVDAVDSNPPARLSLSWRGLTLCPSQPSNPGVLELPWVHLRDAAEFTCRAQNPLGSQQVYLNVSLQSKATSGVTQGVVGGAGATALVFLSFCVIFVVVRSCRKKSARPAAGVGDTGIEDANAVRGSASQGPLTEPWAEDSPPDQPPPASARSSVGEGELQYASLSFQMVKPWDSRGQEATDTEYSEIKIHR
# Sequence of Protein translocase subunit SecA (Escherichia coli (strain K12)) (P10408 whole entry): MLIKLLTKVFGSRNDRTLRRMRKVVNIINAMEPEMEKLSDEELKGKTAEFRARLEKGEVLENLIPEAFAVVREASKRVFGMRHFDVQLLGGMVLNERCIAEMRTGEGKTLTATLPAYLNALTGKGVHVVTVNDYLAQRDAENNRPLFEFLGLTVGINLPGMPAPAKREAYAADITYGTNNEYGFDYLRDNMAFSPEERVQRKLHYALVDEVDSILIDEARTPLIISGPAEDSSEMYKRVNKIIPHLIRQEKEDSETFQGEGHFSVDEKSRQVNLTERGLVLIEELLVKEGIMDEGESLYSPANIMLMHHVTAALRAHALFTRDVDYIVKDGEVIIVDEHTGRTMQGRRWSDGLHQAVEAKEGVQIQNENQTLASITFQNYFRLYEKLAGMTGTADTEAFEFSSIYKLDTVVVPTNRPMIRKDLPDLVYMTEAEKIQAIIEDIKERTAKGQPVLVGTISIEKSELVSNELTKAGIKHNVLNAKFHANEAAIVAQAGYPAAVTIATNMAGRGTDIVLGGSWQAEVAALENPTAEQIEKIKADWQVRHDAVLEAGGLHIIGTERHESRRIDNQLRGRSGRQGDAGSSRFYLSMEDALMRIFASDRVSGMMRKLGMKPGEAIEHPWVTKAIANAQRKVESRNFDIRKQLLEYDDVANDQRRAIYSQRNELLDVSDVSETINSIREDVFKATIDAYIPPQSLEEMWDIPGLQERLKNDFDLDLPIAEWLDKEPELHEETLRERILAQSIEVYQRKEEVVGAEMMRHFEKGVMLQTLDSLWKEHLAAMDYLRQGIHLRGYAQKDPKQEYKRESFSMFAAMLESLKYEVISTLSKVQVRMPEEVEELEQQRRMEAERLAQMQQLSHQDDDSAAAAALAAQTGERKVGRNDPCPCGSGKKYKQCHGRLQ
SMILES,Percent Effect [1],Percent Effect [2],Percent Effect [3],Percent Effect [4],Percent Effect (Trypanosoma cruzi),Percent Effect [5],Percent Effect [6],Percent Effect (Homo sapiens),Percent Effect [7],Percent Effect [8],Percent Effect [9]
Cc1cnn(CC2CCCN2Cc2nc3ccccc3nc2C)c1 (stereo not given),-2.22%,0%,0.154%,1.31%,4.41%,1.47%,10.4%,9.09%,0%,7.06%,-12.8%
NC(=O)C1CN(Cc2c[nH]cn2)CCN(C2CCOCC2)C1 (stereo not given),1.35%,4.05%,5.54%,9.65%,-7.12%,18.8%,7.02%,19.2%,12.9%,19.5%,-6.44%
Cn1ncc2c(=O)[nH]c(CN3CCCC3c3cccs3)nc21 (stereo not given),-2.36%,20.2%,-1.76%,-3.9%,-5.38%,1.14%,5.32%,15.9%,7.39%,11.4%,-5.13%
Cc1ccc(CN2CC[C@H]3OCC[C@@H](C(=O)NC4CC4)[C@@H]3C2)o1,-6.72%,5.41%,-20.2%,-9.85%,-4.01%,1.59%,7.75%,11.3%,-1.08%,-2.56%,-0.126%
O=C(c1cn(-c2cc(N3CCOCC3)ncn2)cn1)N1CCSCC1,-3.27%,8.22%,-3.63%,4.82%,1.18%,4.09%,25%,8.07%,9.68%,15%,-5.28%
CCn1ccnc1CN1CCN(C(C)C(=O)NC2CCCCC2)CC1 (stereo not given),-6.02%,5.26%,-1.96%,-3.82%,-7.71%,0.766%,5.68%,24.7%,-3.43%,-4.88%,5.81%
Cc1cncc(C(=O)N2CCCC(C(=O)CCc3ccccc3)C2)c1 (stereo not given),3.06%,2.74%,1.42%,1.76%,-5.88%,4.54%,19.2%,14.7%,4.3%,15%,-12.2%
CC(C)(C)c1ncc(C(=O)NCCS(N)(=O)=O)s1,-6.98%,2.63%,-2.41%,7.37%,0.654%,-2.88%,-6.01%,-5.3%,6.4%,11.1%,2.8%
O=C(NCc1cccs1)[C@H]1CC[C@@H]2[C@@H](CCN2c2ncccn2)O1,-2.42%,5.41%,-0.805%,-3.31%,6.45%,-0.833%,18.9%,18.7%,8.91%,18.3%,-3.92%
CC(=O)N1CCC(c2ccnc(Nc3cncnc3)n2)C1 (stereo not given),-2.09%,13.3%,12.8%,-1.51%,-0.394%,0.699%,-0.793%,8.94%,7.45%,14.1%,-3.42%
CC(=O)N1CCCN(c2nccc(-c3cn(C)nc3C)n2)CC1,-5.23%,5.33%,-0.173%,25.5%,0.682%,0%,9.24%,-1.59%,0.546%,8.64%,-7.43%
Cc1cnn(CC2CCCN2C(=O)c2ccc3cc[nH]c3c2)c1 (stereo not given),-1.42%,1.27%,3.59%,1.53%,-1.33%,1.5%,2.4%,13.8%,0%,5.06%,-8.72%
NC(=O)C1CCN(Cn2nc(-c3ccccc3)oc2=O)CC1,-1.26%,15.6%,6.06%,6.43%,1.08%,-56.5%,20.3%,2.82%,4.3%,16.1%,-5.92%
CCc1n[nH]c(C2CN(Cc3nnc(C4CC4)n3C)CCO2)n1 (stereo not given),0.518%,20.8%,-9.24%,-6.88%,-1.08%,3.16%,12.7%,30.4%,2.86%,9.41%,-17.9%
COc1ccccc1C(O)CNC(=O)Nc1ncccc1C (stereo not given),-3.85%,12.7%,3.4%,-8.4%,6.52%,0%,8.27%,16.1%,5.42%,16.5%,-4.09%
Cc1ccc(C)c(NC(=O)Nc2c[nH]c(=O)[nH]c2=O)c1,3.77%,13%,-1.87%,-3.33%,-4.44%,11%,4.7%,7.57%,2.12%,3.85%,-8.57%
Cc1nc(C)n(CC2CCCCN2CCCS(=O)(=O)N(C)C)n1 (stereo not given),4.38%,16.2%,-12.4%,5.89%,2.7%,3.33%,11.9%,4.05%,4.76%,7.32%,-0.511%
c1coc(-c2noc(CN3CC(n4cccn4)C3)n2)c1,-5.48%,7.79%,3%,-4.91%,0.49%,1.05%,2.18%,19.4%,3.81%,9.41%,-11.1%
O=C(Cc1ccsc1)NCC1OCCc2cn(CC3CC3)nc21 (stereo not given),-2.34%,7.79%,4.36%,-0.104%,-3.06%,4.52%,9.92%,10.1%,8.47%,8.97%,-0.722%
Cc1noc(C)c1CNCC1CCN(CC(O)c2ccccc2)CC1 (stereo not given),-1.37%,11.4%,-4.26%,6.03%,-1.54%,-1.5%,9.09%,-17.5%,4.17%,17.7%,-18%
